Screening data from PubChem BioAssay.
In the library only some 4.1% were active in any assay of this set; here they are far more common.
FMDV inh = antivirals against foot and mouth disease virus | FMDV antiviral cell-based qHTS | Potency, µM (highest dose often 57.9 µM), for inactives: top-dose activity change, negative = inhibition, usual class: inhibitors | 410,000 tested, 1.2% active; calls by dose curve; tested in HEK293T cells; note: read-out not given here; nearly all actives have a fitted effect of over 45% in size
AmpC inh detg = blocks E. coli AmpC beta-lactamase in detergent assay | AID 485294 | Potency, µM (top dose mostly 114 µM), without a hit: at the highest dose activity change, negative = inhibition, most hits filed as inhibitors | 370,000 tested, 0.041% active | AmpC hydrolysis of nitrocefin, absorbance 480 nm, 0.01% Triton | P00811;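 note: 0% = no-compound wells and -100% = no-enzyme wells; nearly all actives have a fitted effect of over 25% in size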
Target sequence (P00811 whole entry, looked up): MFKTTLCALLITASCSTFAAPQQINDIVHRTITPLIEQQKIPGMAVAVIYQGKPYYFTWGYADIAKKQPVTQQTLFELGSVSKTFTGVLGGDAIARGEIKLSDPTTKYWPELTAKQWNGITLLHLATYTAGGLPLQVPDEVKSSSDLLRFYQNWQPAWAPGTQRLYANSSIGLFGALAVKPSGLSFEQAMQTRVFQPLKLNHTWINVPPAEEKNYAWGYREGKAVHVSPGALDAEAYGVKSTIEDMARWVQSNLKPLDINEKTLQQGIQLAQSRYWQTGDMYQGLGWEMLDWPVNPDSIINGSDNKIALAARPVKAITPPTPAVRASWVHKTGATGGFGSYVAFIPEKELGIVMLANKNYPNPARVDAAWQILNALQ
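AmpC (5.3 nM in the dispensed reagent) in 20 mM phosphate pH 7.0 with 0.01% (detergent screen) or 0.0001% Triton X-100 was preincubated with compounds for 15 min at room temperature. Nitrocefin was then added from an 800 uM solution, and hydrolysis was followed at 480 nm.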
AmpC no deterg = AmpC beta-lactamase inhibition without detergent; 330,000 tested, 0.52% active; AID 485341; Potency, µM (titrated, usually from 57.1 µM), inactives show at the highest dose activity change, negative = inhibition, actives largely listed as inhibitors; AmpC nitrocefin hydrolysis, absorbance 480 nm, 0.0001% Triton; P00811;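 note: plate controls were no compound for no effect and no enzyme for full effect; nearly all actives have a fitted effect of over 20% in size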
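AmpC (5.3 nM in the dispensed reagent) in 20 mM phosphate pH 7.0 with 0.01% (detergent screen) or 0.0001% Triton X-100 was preincubated with compounds for 15 min at room temperature. Nitrocefin was then added from an 800 uM solution, and hydrolysis was followed at 480 nm.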
AMA1 RON2 block = disrupts binding of P. falciparum AMA1 to RON2. AlphaScreen AMA1-biotinylated RON2 peptide binding. Potency, µM (series often up to 58.2 µM), for inactives: top-dose activity change, negative = inhibition, most hits filed as inhibitors. 360,000 tested, 0.2% active. AID 720542;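 note: 0% = vehicle wells and -100% = peptide control; nearly all actives have a fitted effect of over 45% in size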
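AMA1 (3D7) with his tag at 25 nM final met compounds first, then biotinylated RON2 peptide at 25 nM; detection used donor plus acceptor beads, 10 µg/mL apiece, read by AlphaScreen after 30 min at room temperature.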
Sm TGR inh = S. mansoni TGR enzyme inhibition | purified TGR, DTNB reduction, TNB absorbance 405 nm | Q962Y6 | Potency, µM (titrated, usually from 114 µM), for the others: at the highest dose activity change, negative = inhibition, usual class: inhibitors | 360,000 tested, 3% active; note: nearly all actives have a fitted effect of over 60% in size
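TGR 20 nM + NADPH 100 uM (dispensed conc.), cpd preinc 15 min RT; start with NADPH (500 uM addition) then DTNB (15 mM addition). Kinetic TNB absorbance, 405 nm filter. Four-parameter Hill fit across titration.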
Starred values were filed as active, the others as inactive; ? = inconclusive; nt = not tested or not shown. Unless noted, calls come from the whole dose curve; as a rule, active = well fitted curve in the direction sought with a large enough effect; inconclusive = small, poorly fitted or top-dose-only effect, or another doubt; inactive = no such curve, though single readings can be large; an effect the other way counts as inactive or inconclusive. Unless noted, % is set by controls: 0 for no effect and ±100 for the full control effect; potency is the fitted concentration of half-maximal effect.

SMILES | FMDV inh | AmpC inh detg | AmpC no deterg | AMA1 RON2 block | Sm TGR inh
CC(C)(C)OC(=O)N[C@@H](Cc1ccccc1)c1nnc(S(=O)(=O)Cc2ccccc2)o1 | nt | 18µM* | ? | nt | 0.63µM*
CCOc1ccc(C(=O)CN2CCN(S(=O)(=O)c3ccc(F)cc3)CC2)cc1 | -23% | 1% | 1% | -6% | 25µM*
COCCN(C)Cc1cn(-c2ccc(F)cc2F)nc1-c1ccccc1C | -13% | -1% | 148% | -10% | 5µM*
Oc1c(C(c2ccc(Cl)cc2)N2CCCC2)cc(Cl)c2cccnc12 (centres undefined) | -28% | -13% | -36% | -59% | 3.2µM*
O=C(Nc1ccncc1)c1ccc2c(c1)C(=O)N(C1CCCCC1)C2=O | 14µM* | 2% | 0% | -20% | -1%
CCc1nnc2n1N(C(C)=O)C(c1ccc(C(C)(C)C)cc1)=C(C(C)=O)S2 | ? | 2% | nt | nt | -12%
COc1ccccc1-c1c(C)nn2c(N3CCOCC3)cc(C)nc12 | ? | -1% | 24% | -4% | 1%
Cc1cc2c(cc3c(SCc4ccc(Cl)cc4)nncn32)o1 | -10% | -14% | nt | nt | -17%
O=C(CC(c1ccco1)C1CCCCC1=O)c1ccco1 (centres undefined) | -4% | ? | -27% | -9% | 50µM*
COc1ccc(C#Cc2c(-c3ccccc3)n(C)c3ccccc23)cc1 | 0% | nt | -39% | 42% | nt
O=C(CCNc1ccccc1)c1cccc([N+](=O)[O-])c1 | -4% | 2% | -32% | -23% | 0.45µM*
CC(Sc1ccccc1)C(=O)Nc1ccccc1C(=O)N1CCOCC1 (centres undefined) | 0% | 5% | 0.28µM* | -4% | 2%
COc1cc(Br)c(C2CC(=O)Nc3cc(OC)c(OC)c(OC)c32)cc1OC (centres undefined) | 98% | 13% | nt | nt | 1%
COc1cc2c(cc1OC)[C@@H](Cc1ccc(OCCC#N)cc1)N(C)CC2 | -9% | -2% | -3% | 17% | 50µM*
CC(C)/C=C1\CC/C(=C\c2cccnc2)C1=O | 28µM* | ? | -9% | 11% | 25µM*
CCOC(=O)c1cccc(NC(=O)C2CCN(S(=O)(=O)c3ccc4c(c3)oc(=O)n4C)CC2)c1 | -15% | 11% | nt | nt | 0%
Cc1cc(C)n(CCc2nc3c4ccccc4nc(SCc4ccc(F)cc4)n3n2)n1 | -8% | -6% | nt | nt | -3%
CC(=O)c1ccc(NC(=S)Nc2ccc3cn[nH]c3c2)cc1 | 27% | -7% | -34% | 16% | 20µM*
CSc1ccc(CN(C)C(=O)c2cc(=O)[nH]c3ccccc23)cc1 | 2.8µM* | -5% | -4% | -12% | 1%
O=S(=O)(/N=C(\Sc1ccc(Cl)cc1)c1ccccc1)c1ccccc1 | ? | -6% | -3% | 15% | 25µM*
O=C(O)c1ccc(N=Nc2c(O)[nH]c3ccc(Br)cc23)cc1 | 21% | -5% | -19% | -9% | 3%
NC(=O)C1CCCN(Cc2ccc3c(c2)CN(Cc2cn[nH]c2-c2ccc(F)cc2)CCO3)C1 (centres undefined) | -7% | nt | nt | nt | nt
CC1=C(C(=O)OCc2ccccc2)C(c2ccccc2Cl)NC(=O)N1C (centres undefined) | 18µM* | 4% | 16% | ? | 1%
O=S(=O)(c1ccccc1)c1nc(-c2ccco2)oc1NCCCn1ccnc1 | 10% | ? | 0% | -17% | 40µM*
COc1ccc(C(=O)N/C(=C\c2ccco2)C(=O)NCc2ccco2)cc1 | -3% | 0% | -22% | 9% | 45µM*
SMILES | FMDV inh | AmpC inh detg | AmpC no deterg | AMA1 RON2 block | Sm TGR inh
CC(Oc1ccccc1)C(=O)Nc1ccc(C(=O)OCc2cc(=O)n3ccsc3n2)cc1 (centres undefined) | 25µM* | 3% | nt | nt | -4%
Cc1[nH]c2ccccc2c1C(=O)C(C)OC(=O)c1ccccc1NCCO (centres undefined) | 6% | ? | 28µM* | 1% | -4%
CCOc1ccc(NC(=O)CSc2ccc(-c3ccco3)nn2)cc1 | -8% | -2% | -41% | 14% | ?
CN(C)c1ccc(C(CNC(=O)Cc2ccc(Cl)cc2)N2CCOCC2)cc1 (centres undefined) | -5% | -1% | nt | nt | -2%
Cc1[nH]c2ccccc2c1C(=O)C(C)OC(=O)c1ccc(NC(=O)CC#N)cc1 (centres undefined) | -14% | 14% | -29% | -10% | -9%
CCOC(=O)N1CCN(S(=O)(=O)c2ccc(C(=O)NNc3nc4c(C)cccc4s3)cc2)CC1 | ? | ? | -22% | 96% | -9%
COc1ccc(CCNc2nc(C)nc3c2oc2ccccc23)cc1OC | 18µM* | -1% | 125% | -3% | 1%
CCOC(=O)c1ccc(N=Cc2c(O)c3ccccc3oc2=O)cc1 | -4% | 2% | -23% | 5% | -2%
CCc1ccc(-c2nc(CN3CCC(C(=O)N4CCN(c5ccccn5)CC4)CC3)c(C)o2)cc1 | 25µM* | 4% | 60% | -22% | -13%
O=[N+]([O-])c1cccnc1N1CCCNCC1 | 0% | -9% | -15% | -7% | 50µM*
c1coc(-c2nc3nc4ccccc4nc3n2CC2CCCO2)c1 (centres undefined) | -1% | -2% | 29% | 2% | 50µM*
COc1ccc(NC(=O)CSc2cn(CC(=O)N3CCOCC3)c3ccccc23)cc1OC | -17% | 12% | nt | nt | 4%
C=CCc1ccc(OC(=O)NC2CCCCC2)c(OC)c1 | 64% | -12% | -23% | 1% | 22µM*
CCOC(=O)N1CCN(c2cc(NCCO)c([N+](=O)[O-])c3nonc23)CC1 | -21% | ? | -11% | -3% | -4%
O=[N+]([O-])c1ccc(Cl)c(S(=O)(=O)/N=C(/Nc2cccnc2)c2ccccc2)c1 | -1% | nt | -54% | 2% | nt
CN(C)N1C(=O)CC(N2CCCC2)C1=O (centres undefined) | -5% | -3% | -5% | -1% | 22µM*
O=C(CSc1ncnc2c1nnn2Cc1ccc(F)cc1)NCC1CCCO1 (centres undefined) | 35µM* | -1% | -10% | -8% | -23%
NC(=O)C1=C(c2ccccc2)c2ccccc2C1=O | 32µM* | nt | nt | 7% | nt
COc1cc(OC)c(/C=C2\C(=O)Nc3ccccc32)c(OC)c1 | 28µM* | ? | 6% | -30% | -4%
Fc1ccc(NCc2nnc3n2CCCCC3)cc1Cl | -19% | 13% | nt | nt | 3%
COc1ccc(Cl)cc1NC(=O)c1ccc2c(c1)CCCN2S(C)(=O)=O | -22% | 26% | nt | nt | 9%
O=C(Nc1cccc(OCC(=O)N2CCOCC2)c1)c1cccc([N+](=O)[O-])c1 | 1% | -5% | -25% | 5% | nt
Cc1cccc2nc(CNC(=O)CN3Cc4ccccc4OC(c4ccccc4F)C3)cn12 (centres undefined) | 7% | nt | nt | nt | nt
O=S(=O)(c1ccccc1)c1nc(-c2ccco2)oc1NCc1ccco1 | -10% | ? | -42% | 4% | 35µM*
